# Measurements taken from PubChem BioAssay (NCI).
# Several values for one entry are separate records, joined by “and”; a condition that tells them apart may be missing. Equal entries are not always repeated. This is part of a sample that, as a whole, favours compounds with a hit. Of some 83,000 tested, about 20% had one in any assay.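 Treatment: one concentration, 48 hours, 96-well format. Scoring: percent growth, with anything below 10 considered active.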 Activity calls are given as the source filed them.
# Tests used:
# Assay in all cases: NCI-60 one-dose screen, 48 h (100 = growth as untreated, 0 = no growth, -100 = all killed)
# NCI-H23 lung = system: NCI-H23 lung
# NCI-H226 lung = system: NCI-H226 lung
# NCI-H322M lung = conditions: 10 µM unless noted
# HOP-62 NSCLC = system: HOP-62 NSCLC
# NCI-H460 lung = system: NCI-H460 lung
# HOP-92 NSCLC = system: HOP-92 NSCLC
# NCI-H522 lung = system: NCI-H522 lung
# A549/ATCC NSCLC = system: A549/ATCC NSCLC
# 786-0 renal = system: 786-0 renal
# COLO 205 colon = conditions: 10 µM unless noted
structure (smiles),measurement,setting,value
O=C(Nc1ccc(Cl)cc1)c1cc2ccccc2cc1O,growth,NCI-H23 lung; 10 µM unless noted,12.2% (inactive) and 4.22% (active)
same,growth,NCI-H226 lung; 10 µM unless noted,54.4% (inactive) and 42.1% (inactive)
same,growth,NCI-H322M lung,17.1% (inactive) and 19.6% (inactive)
same,growth,HOP-62 NSCLC; 10 µM unless noted,63.6% (inactive) and 5.51% (active)
same,growth,NCI-H460 lung; 10 µM unless noted,8.06% (active) and -15.7% (active)
same,growth,HOP-92 NSCLC; 10 µM unless noted,-9.86% (active)
same,growth,NCI-H522 lung; 10 µM unless noted,26.1% (inactive) and -32.3% (active)
same,growth,A549/ATCC NSCLC; 10 µM unless noted,68.2% (inactive) and 26.4% (inactive)
same,growth,786-0 renal; 10 µM unless noted,67.1% (inactive) and -31.9% (active)
same,growth,COLO 205 colon,91.4% (inactive) and 70.4% (inactive)
O=[N+]([O-])c1ccccc1/C=N\Nc1ccccc1,growth,NCI-H23 lung; 10 µM unless noted,75.3% (inactive) and 88.1% (inactive)
same,growth,NCI-H226 lung; 10 µM unless noted,89.4% (inactive) and 97.8% (inactive)
same,growth,NCI-H322M lung,86.5% (inactive) and 78.3% (inactive)
same,growth,HOP-62 NSCLC; 10 µM unless noted,90% (inactive) and 90.6% (inactive)
same,growth,NCI-H460 lung; 10 µM unless noted,91.2% (inactive) and 97.4% (inactive)
same,growth,HOP-92 NSCLC; 10 µM unless noted,72.2% (inactive)
same,growth,NCI-H522 lung; 10 µM unless noted,68.2% (inactive) and 62.3% (inactive)
same,growth,A549/ATCC NSCLC; 10 µM unless noted,81.4% (inactive) and 81.6% (inactive)
same,growth,786-0 renal; 10 µM unless noted,86.6% (inactive) and 101% (inactive)
same,growth,COLO 205 colon,94.4% (inactive) and 105% (inactive)
Cc1cc(O)c(C(C)C)cc1S(=O)(=O)O (tested in a mixture with another compound),growth,NCI-H23 lung; 10 µM unless noted,87.6% (inactive) and 13% (inactive) and 102% (inactive)
same,growth,NCI-H226 lung; 10 µM unless noted,89% (inactive) and 43.4% (inactive) and 93.8% (inactive)
same,growth,NCI-H322M lung,90.7% (inactive) and 24.7% (inactive) and 93.4% (inactive)
same,growth,HOP-62 NSCLC; 10 µM unless noted,77.5% (inactive) and 33.1% (inactive) and 106% (inactive)
same,growth,NCI-H460 lung; 10 µM unless noted,99.1% (inactive) and 1.34% (active) and 108% (inactive)
same,growth,HOP-92 NSCLC; 10 µM unless noted,89.5% (inactive) and 6.59% (active) and 77.8% (inactive)
same,growth,NCI-H522 lung; 10 µM unless noted,88.5% (inactive) and -20.5% (active)
same,growth,A549/ATCC NSCLC; 10 µM unless noted,90.1% (inactive) and 8.67% (active) and 102% (inactive)
same,growth,786-0 renal; 10 µM unless noted,87.2% (inactive) and 13% (inactive) and 116% (inactive)
same,growth,COLO 205 colon,124% (inactive) and -63.7% (active) and 103% (inactive)
Cc1cc(=O)[nH]c(O)c1C#N,growth,NCI-H23 lung; 10 µM unless noted,103% (inactive) and 97.6% (inactive)
same,growth,NCI-H226 lung; 10 µM unless noted,103% (inactive) and 101% (inactive)
same,growth,NCI-H322M lung,95.5% (inactive) and 99% (inactive)
same,growth,HOP-62 NSCLC; 10 µM unless noted,96.6% (inactive) and 101% (inactive)
same,growth,NCI-H460 lung; 10 µM unless noted,105% (inactive) and 104% (inactive)
same,growth,HOP-92 NSCLC; 10 µM unless noted,106% (inactive) and 52% (inactive)
same,growth,NCI-H522 lung; 10 µM unless noted,101% (inactive) and 96.9% (inactive)
same,growth,A549/ATCC NSCLC; 10 µM unless noted,102% (inactive) and 95.3% (inactive)
same,growth,786-0 renal; 10 µM unless noted,97.7% (inactive) and 98.5% (inactive)
same,growth,COLO 205 colon,111% (inactive) and 104% (inactive)
Cc1[nH]c(-c2nc3ccccc3[nH]2)c(C)c1C(=O)NC(C)C1CCCCC1 (configuration not stated),growth,NCI-H23 lung; 10 µM,87.1% (inactive)
same,growth,NCI-H23 lung; 100 µM,-84.8% (active)
same,growth,NCI-H226 lung; 10 µM,81.1% (inactive)
same,growth,NCI-H226 lung; 100 µM,-53% (active)
same,growth,HOP-62 NSCLC; 10 µM,95.5% (inactive)
same,growth,HOP-62 NSCLC; 100 µM,-54.4% (active)
same,growth,NCI-H460 lung; 10 µM,98.1% (inactive)
same,growth,NCI-H460 lung; 100 µM,-72% (active)
same,growth,HOP-92 NSCLC; 10 µM,78.7% (inactive)
same,growth,HOP-92 NSCLC; 100 µM,-50.9% (active)
same,growth,NCI-H522 lung; 10 µM,80.9% (inactive)
same,growth,NCI-H522 lung; 100 µM,-36.1% (active)
same,growth,A549/ATCC NSCLC; 10 µM,90.5% (inactive)
same,growth,A549/ATCC NSCLC; 100 µM,-40.2% (active)
same,growth,786-0 renal; 10 µM,95.2% (inactive)
same,growth,786-0 renal; 100 µM,-31.1% (active)
same,growth,COLO 205 colon,-60.3% [100 µM] (active)
O=C(Nc1cccc(Cl)c1)c1cc2ccccc2cc1O,growth,NCI-H23 lung; 10 µM unless noted,4.9% (active) and 9.55% (active)
same,growth,NCI-H226 lung; 10 µM unless noted,45.8% (inactive) and 40.6% (inactive)
same,growth,NCI-H322M lung,15% (inactive) and -3.24% (active)
same,growth,HOP-62 NSCLC; 10 µM unless noted,37.7% (inactive) and 15.1% (inactive)
same,growth,NCI-H460 lung; 10 µM unless noted,5.98% (active) and 5.93% (active)
same,growth,HOP-92 NSCLC; 10 µM unless noted,-30.8% (active) and -32.5% (active)
same,growth,NCI-H522 lung; 10 µM unless noted,1.12% (active) and 2.91% (active)
same,growth,A549/ATCC NSCLC; 10 µM unless noted,20.7% (inactive) and 9.25% (active)
same,growth,786-0 renal; 10 µM unless noted,53.6% (inactive) and 17.3% (inactive)
same,growth,COLO 205 colon,104% (inactive) and 42.6% (inactive)
O=C(CN1CCOCC1)N1CCOCC1,growth,NCI-H23 lung; 10 µM unless noted,110% (inactive) and 104% (inactive)
same,growth,NCI-H226 lung; 10 µM unless noted,105% (inactive) and 113% (inactive)
same,growth,NCI-H322M lung,92% (inactive) and 110% (inactive)
same,growth,HOP-62 NSCLC; 10 µM unless noted,106% (inactive) and 112% (inactive)
same,growth,NCI-H460 lung; 10 µM unless noted,111% (inactive) and 114% (inactive)
same,growth,HOP-92 NSCLC; 10 µM unless noted,75.3% (inactive)
same,growth,NCI-H522 lung; 10 µM unless noted,75.3% (inactive) and 101% (inactive)
same,growth,A549/ATCC NSCLC; 10 µM unless noted,103% (inactive)
same,growth,786-0 renal; 10 µM unless noted,102% (inactive) and 108% (inactive)
same,growth,COLO 205 colon,115% (inactive) and 105% (inactive)
O=C(Nc1ccc(Br)cc1)c1cc(Br)ccc1O,growth,NCI-H23 lung; 10 µM unless noted,0.675% (active) and -16.7% (active)
same,growth,NCI-H226 lung; 10 µM unless noted,18.2% (inactive) and -33.2% (active)
same,growth,NCI-H322M lung,-15.9% (active) and 1.23% (active)
same,growth,HOP-62 NSCLC; 10 µM unless noted,20.2% (inactive) and -5.46% (active)
same,growth,NCI-H460 lung; 10 µM unless noted,2.62% (active) and 3.86% (active)
same,growth,HOP-92 NSCLC; 10 µM unless noted,-23% (active) and -12% (active)
same,growth,NCI-H522 lung; 10 µM unless noted,-13.8% (active) and 2.52% (active)
same,growth,A549/ATCC NSCLC; 10 µM unless noted,14.8% (inactive) and 14.7% (inactive)
same,growth,786-0 renal; 10 µM unless noted,0.723% (active) and 2.62% (active)
same,growth,COLO 205 colon,92.9% (inactive) and -42.3% (active)
